# Source: PubChem BioAssay
# RORgamma inh: blocks mouse ROR gamma transcriptional activity. Drosophila S2 Gal4-RORgamma UAS-luciferase reporter, 20 h. Potency, µM (series often up to 53.6 µM), inactives show at the highest dose activity change, negative = inhibition, actives largely listed as inhibitors. hit rate 5.4% among 310,000; also: nearly all actives have a fitted effect of over 60% in size
#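 Stably transfected Drosophila Schneider cells are the test system, with ROR gamma fused to Gal4 and luciferase under UAS control; luminescence is read after 20 hr of 700 uM copper sulfate induction at ambient temperature.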
# TDP1 cell CPT: DT40-hTDP1 cell growth loss with CPT; chicken DT40 Tdp1-/-;hTDP1 cells + 20 nM CPT, ATP luminescence, 48 h; Potency, µM (doses to about 46.2 µM), without a hit: at the top dose activity change, negative = growth inhibition, hits mostly inhibitors; hit rate 12% among 420,000; also: nearly all actives have a fitted effect of over 55% in size
#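 Chicken DT40 Tdp1-/- cells stably complemented with human TDP1 were seeded at 400 cells/well in medium containing 20 nM camptothecin, exposed to pin-transferred compounds, and grown at 37 °C for at least 48 hr. Viability was read as ATP luminescence.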
# DT40 TDP1 no CPT: qHTS for Inhibitors of human tyrosyl-DNA phosphodiesterase 1 (TDP1): qHTS in cells in absence of CPT. DT40 Tdp1-/- hTDP1 cells, no CPT, ATP luminescence, 48 h. Potency, µM (doses to about 46.2 µM), without a hit: at the highest dose activity change, negative = growth inhibition, most hits filed as inhibitors. hit rate 15% among 420,000. AID 686978, 2013; also: nearly all actives have a fitted effect of over 55% in size
#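 Cells were dispensed at 400 per well, compounds added by pin tool, plates incubated ≥48 hr at 37 °C, then CellTiter-Glo added for 30 min at room temperature before luminescence reading. Line: DT40 Tdp1-/- complemented with hTDP1; camptothecin omitted.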
# Gal4-VP16 FLuc: inhibits Gal4-VP16 luciferase reporter, ROR gamma counter-screen | Drosophila S2 Gal4-VP16 UAS-luciferase, luminescence, 20 h | Potency, µM (series often up to 53.6 µM), without a hit: top-dose activity, negative = inhibition, usual class: inhibitors | hit rate 3.5% among 310,000 | AID 2546;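 also: Gal4-VP16 expression switched on by copper sulfate through the metallothionein promoter; nearly all actives have a fitted effect of over 50% in size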
# ELG1 repair inh: inhibitors of ELG1-dependent DNA repair in HEK293T cells; HEK293T ELG1-luciferase reporter, luminescence, 16 h; DNA damage induced by 5-fluorouridine; Potency, µM (doses to about 46.1 µM), without a hit: top-dose activity change, negative = inhibition, usual class: inhibitors; hit rate 2.3% among 330,000; AID 504467; also: nearly all actives have a fitted effect of over 55% in size
#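 Luminescence from the luciferase reporter, measured 30 min after ONE-Glo reagent at room temperature, was the read-out. Beforehand, 2,000 cells per well were exposed for 16 hr at 37 °C to 5-fluorouridine together with compound or vehicle.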
# 12-LOX inh: ALOX12 (human) lipoxygenase inhibition; Potency, µM (titrated, usually from 108 µM), inactives show at the top dose activity change, negative = inhibition, usual class: inhibitors; hit rate 1.1% among 580,000; purified 12hLO, xylenol orange hydroperoxide absorbance
# Target sequence (P18054 whole entry, looked up): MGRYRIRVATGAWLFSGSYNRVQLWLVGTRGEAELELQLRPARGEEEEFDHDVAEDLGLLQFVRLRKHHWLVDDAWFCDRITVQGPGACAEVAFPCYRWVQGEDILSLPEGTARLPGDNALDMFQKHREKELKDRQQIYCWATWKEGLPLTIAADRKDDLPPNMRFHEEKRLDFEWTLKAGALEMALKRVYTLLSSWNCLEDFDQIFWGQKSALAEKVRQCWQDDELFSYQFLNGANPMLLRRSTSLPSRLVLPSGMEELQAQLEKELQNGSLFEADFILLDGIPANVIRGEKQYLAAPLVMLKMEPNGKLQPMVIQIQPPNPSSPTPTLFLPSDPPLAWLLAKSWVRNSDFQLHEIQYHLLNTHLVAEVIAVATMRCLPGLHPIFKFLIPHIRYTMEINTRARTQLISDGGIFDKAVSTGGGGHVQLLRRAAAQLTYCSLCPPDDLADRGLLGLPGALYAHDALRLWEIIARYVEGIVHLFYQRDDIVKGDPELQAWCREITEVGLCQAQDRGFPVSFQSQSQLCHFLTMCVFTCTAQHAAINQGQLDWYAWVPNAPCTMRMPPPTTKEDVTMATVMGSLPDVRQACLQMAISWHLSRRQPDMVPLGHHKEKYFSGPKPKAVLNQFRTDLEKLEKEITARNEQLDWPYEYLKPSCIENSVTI
#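 Hydroperoxide product was detected by ferrous iron/xylenol orange as the 573 to 405 nm absorbance ratio. Arachidonic acid at 40 uM (final) was turned over for 30 min at room temperature by 150 nM human 12hLO, pH 7.0 Hepes buffer, after 15 min compound preincubation.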
# * marks the source's active call; other numbers are inactive results; ? = inconclusive; · = no result shown; [ ] = dose if it differs, or a comment. An excerpt weighted towards active compounds, which were near 15% of everything screened. Calls follow the shape of the dose curve; as a rule, active = well fitted curve in the direction sought with a large enough effect; inconclusive = small, poorly fitted or top-dose-only effect, or another doubt; inactive = no such curve, though single readings can be large; an effect the other way counts as inactive or inconclusive. % is scaled to controls: 0 for no effect and ±100 for the full control effect; potency is read from the fitted curve at half-maximal effect.
SMILES,RORgamma inh,TDP1 cell CPT,DT40 TDP1 no CPT,Gal4-VP16 FLuc,ELG1 repair inh,12-LOX inh
Cc1ccc(Cl)cc1NC(=O)Cn1cnc2c1c(=O)n(C)c(=O)n2C,·,·,·,·,·,-0.2%
Cc1ccccc1-c1noc(-c2ccc(N3CCCCC3)c([N+](=O)[O-])c2)n1,·,?,11.6µM*,·,·,-17.6%
Cc1ccc2[nH]c(CSc3ccccc3)cc(=O)c2c1,44.5%,18.4µM*,16.4µM*,-14.6%,3.7%,0.0%
Cc1ccc(C(=O)N2CCN(c3ncnc4c3cnn4-c3ccccc3)CC2)cc1,·,·,·,·,·,0.0%
COC(=O)Cn1cc(/C=N/NC(=O)c2ccc(C#N)cc2F)c2ccccc21,10µM*,-12.0%,-6.9%,-1.6%,0.2%,13.0%
CCn1cc(S(=O)(=O)N2CCCN(Cc3ccncc3)C(c3ccccc3)CC(=O)NCC2)cn1 (configuration not stated),·,·,·,·,·,66.6%
Cc1ccc(S(=O)(=O)N2CCN(C(=O)C(CC(C)C)NC(N)=O)CC2)cc1 (configuration not stated),·,·,·,·,·,-16.6%
O=S(=O)(c1ccccc1)c1nc(-c2ccccc2Cl)oc1NCCCN1CCOCC1,·,?,23.1µM*,·,?,-13.7%
C#CCOCCOCCOCCNc1nc(N2CCOCC2)nc(N2CCN(C(=O)[C@H](CCCCN)n3cc(CCCC)nn3)CC2)n1,·,0.206µM*,1.3µM*,·,·,35.5µM*
CCc1cccc(NC(=O)Cn2ncc3c([nH]c4ccc(C)cc43)c2=O)c1,·,-1.3%,4.4%,·,·,-28.5%
O=C(NC1CC1)[C@@H]1C[C@H](Oc2ccccc2)CN1C(=O)CC1CCCC1,·,·,·,·,·,-3.2%
O=C(NCCc1cccnc1)C12CC3CC(CC(C3)C1)C2,·,·,·,·,·,-3.4%
Cc1nc2c(-c3ccc(F)cc3)c(C)nn2c(C)c1CCC(=O)N1CCN(c2ccc(F)cc2)CC1,24.9%,18.4µM*,18.4µM*,-0.1%,?,-18.8%
CCCN1CCc2c(sc(NC(=S)NC(=O)c3ccccc3)c2C#N)C1,8.0%,20.6µM*,?,-9.2%[10 µM],?,?
O=C(COc1ccccc1[N+](=O)[O-])Nc1ccc(NC(=O)c2cc3ccccc3o2)cc1,?,23.1µM*,?,?,-7.6%,-2.4%
CCc1cccc(N2C(=O)CSC23C(=O)Nc2ccccc23)c1 (configuration not stated),·,·,·,·,·,-6.9%
Cc1ccc(S(=O)(=O)N(Cc2ccccc2)c2ccccc2C(=O)Nc2ccccc2C(=O)NCc2ccco2)cc1,-0.8%,23.1µM*,?,-15.4%,-14.9%,0.6%
O=C(O)CNS(=O)(=O)c1ccc2c(c1)Cc1cc(S(=O)(=O)NCC(=O)O)ccc1-2,-30.4%,1.2%,-0.3%,2.9%,-7.9%,8.91µM*
COC(=O)c1ccc(C(C(=O)NC2CCCCC2)N(Cc2ccc(F)cc2)C(=O)Cc2cccs2)cc1 (configuration not stated),32.1%,9.2µM*,11.6µM*,-3.8%,-5.9%,11.5%
Clc1ccccc1OCCCn1ccnc1,-30.4%,-20.1%,-0.5%,2.6%,-0.6%,0.355µM*
Cc1ccc(CNC(=O)C2(C)CCN2C(=O)Cc2ccc(C(C)(C)C)cc2)cc1 (configuration not stated),·,16.4µM*,18.4µM*,·,·,?
CCCNC(=O)N1CCCC(Cc2ncc(C)n2Cc2ccccc2)C1 (configuration not stated),·,·,·,·,·,33.1%
C=CCn1c(-c2ccoc2C)n[nH]c1=S,?,-15.8%,-16.6%,?,?,-21.0%
COCCOC(=O)N1CCCCC1c1cc(C(=O)NCc2ccc(Cl)c(Cl)c2)no1 (configuration not stated),·,14.6µM*,?,·,·,1.0%
O=C1N2CCCC2CN1C1CCN([S+](=O)([O-])c2cccc(C(F)(F)F)c2)CC1 (configuration not stated),·,·,·,·,·,7.8%
SMILES,RORgamma inh,TDP1 cell CPT,DT40 TDP1 no CPT,Gal4-VP16 FLuc,ELG1 repair inh,12-LOX inh
COc1ccccc1-c1csc(C(NC(C)=O)c2ccccc2)n1 (configuration not stated),·,-14.8%,-17.0%,·,·,-18.6%
COc1ccc(Cl)cc1NC(=S)NCCC(c1ccccc1)c1ccccc1,7.08µM*,23.1µM*,23.1µM*,4.47µM*,-22.8%,31.6µM*
Cc1ccc(C(=O)N2CCCN(c3cc(-c4ccc(Cl)cc4)[nH]n3)CC2)cc1C,·,·,·,·,·,-7.9%
CCOC(=O)C1=CCN(S(=O)(=O)c2ccccc2C)C1c1cccc(F)c1 (configuration not stated),·,?,16.4µM*,·,·,-14.9%
Cc1noc(-c2ccc(OCc3ccccc3F)cc2O)c1-c1ccccc1,·,·,·,·,·,5.7%
COc1ccc(-c2cc(-c3nc(-c4ccc(Br)cc4)no3)[nH]n2)c(OC)c1,·,·,·,·,·,5.8%
Cc1cccc(C)c1-n1ncc(C(=O)Nc2ccc3c(c2)OCO3)c1C1CCN(C(=O)OC(C)(C)C)CC1,·,?,?,·,·,-2.7%
CC(C)(C)c1ccc(C(=O)N2CCC2(C)C(=O)Nc2ccc3[nH]ncc3c2)cc1 (configuration not stated),·,20.6µM*,14.6µM*,·,·,-24.7%
CCCCC(O)(c1ccc(OC)cc1)C(CN1CCOCC1)c1ccccc1 (configuration not stated),20.2%,18.4µM*,23.1µM*,4.5%,?,?
O=C(NC1CCCN(c2nc3ncccc3o2)C1)c1ccccc1Cl (configuration not stated),·,·,·,·,·,46.7%
CC(C)CC(=O)Nc1ccccc1N1CCN(c2ccccc2)CC1,11.0%,?,?,-6.3%,-13.2%,-20.9%
Clc1ccc(SCCCCN2CCNCC2)cc1,11.7%,20.6µM*,18.4µM*,-7.1%,?,?
NC(Cc1ccc(Cl)cc1)c1csc(Nc2ccc(-c3ccccc3)nn2)n1 (configuration not stated),·,6.51µM*,-89.8%,·,·,0.8%
Cc1cc(C)c2nc(N(Cc3cccnc3)C(=O)CCS(=O)(=O)c3ccccc3)sc2c1,·,4.61µM*,4.61µM*,·,·,-24.4%
Cc1ccc(CNC(=S)Nc2ccc3c(c2)c(=O)n(C)n3Cc2cccc(C(F)(F)F)c2)cc1,·,25.9µM*,14.6µM*,·,·,17.8µM*
COc1cc2oc(=O)cc(-c3ccc(-c4cccc(N)c4)cc3)c2c(OC)c1OC,-36.5%,·,·,7.3%,·,·
Cc1ccc(S(=O)(=O)Nc2cccc3cccnc23)cc1,1.12µM*,?,20.6µM*,1.78µM*,?,-0.2%
N#Cc1ccc(C(=O)Nc2ccc3ccccc3c2)cc1,-30.3%,?,?,-2.0%,?,17.7%
Cc1cc(C)cc(C(=O)N2CCCN(c3cc(-c4ccc(Cl)cc4)[nH]n3)CC2)c1,·,·,·,·,·,32.5%
O=C(CCOc1ccccc1)N(Cc1cccnc1)c1nc2c(Cl)cccc2s1,·,1.3µM*,2.06µM*,·,·,-17.5%
COc1ccc(C2CC(=O)C=C3c4ccc(OC)cc4CCC32)cc1 (configuration not stated),·,?,25.9µM*,·,·,6.5%
CCCCC(O)(c1ccc(CC)cc1)C(CN1CCOCC1)c1ccccc1 (configuration not stated),38.5%,?,?,-29.6%,?,?
